Reference: PubChem BioAssay (NCI)
Compounds without any hit were thinned out: in the full panel of roughly 83,000, 20% have a hit.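 Single-concentration screen, 48 h exposure, 96-well plates. Endpoint: percent growth. Below 10 = active.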 Activity calls are given as the source filed them.

Key:
Assay in all cases: NCI-60 one-dose screen, 48 h (100 = growth as untreated, 0 = no growth, -100 = all killed)
Conditions in all cases: 10 µM unless noted
SR leukemia = test system: SR leukemia
RPMI-8226 leukemia = test system: RPMI-8226 leukemia
OVCAR-8 ovarian = test system: OVCAR-8 ovarian
OVCAR-5 ovarian = test system: OVCAR-5 ovarian
OVCAR-4 ovarian = test system: OVCAR-4 ovarian
IGROV1 ovarian = test system: IGROV1 ovarian
OVCAR-3 ovarian = test system: OVCAR-3 ovarian
HS 578T breast = test system: HS 578T breast
NCI/ADR-RES ovarian = test system: NCI/ADR-RES ovarian
SK-OV-3 ovarian = test system: SK-OV-3 ovarian

Measured: growth

O=C1Nc2ccccc2/C1=C/c1cn(CCCn2c3ccccc3c(=O)c3ccccc32)c2ccccc12
inactive: SR leukemia 84% | RPMI-8226 leukemia 90% | OVCAR-8 ovarian 85% | OVCAR-5 ovarian 103% | OVCAR-4 ovarian 88.1% | IGROV1 ovarian 45.8% | OVCAR-3 ovarian 84.9% | HS 578T breast 85.2% | NCI/ADR-RES ovarian 90.3%

Cc1cc(C)nc(NC(N)=NCCc2ccccc2)n1
inactive: SR leukemia 19.2% | RPMI-8226 leukemia 49.7% | OVCAR-8 ovarian 53.4% | OVCAR-5 ovarian 72% | SK-OV-3 ovarian 46.7% | IGROV1 ovarian 40% | OVCAR-3 ovarian 33.5% | HS 578T breast 45.3% | NCI/ADR-RES ovarian 85.9%

O=C(NCN1C(=O)c2cccc3cccc(c23)C1=O)N1CCC(Cc2ccccc2)CC1
inactive: SR leukemia 89.6% | RPMI-8226 leukemia 87.8% | OVCAR-8 ovarian 102% | OVCAR-5 ovarian 104% | OVCAR-4 ovarian 98.8% | IGROV1 ovarian 100% | OVCAR-3 ovarian 109% | HS 578T breast 95.8% | NCI/ADR-RES ovarian 102%

O=C(N/N=C\c1c(O)ccc2ccccc12)C1CC1
inactive: SR leukemia 18.3% | RPMI-8226 leukemia 40.4% | OVCAR-8 ovarian 33.1% | OVCAR-5 ovarian 90.9% | SK-OV-3 ovarian 44.9% | IGROV1 ovarian 24.3% | HS 578T breast 74.6%
active: OVCAR-3 ovarian 1.02% | NCI/ADR-RES ovarian 9.42%

Fc1cccc(-c2[nH]nc3nc(Nc4cccnc4)sc23)c1
active: OVCAR-3 ovarian -18.3%
inactive: SR leukemia 15% | RPMI-8226 leukemia 27.2% | OVCAR-8 ovarian 54% | OVCAR-5 ovarian 86.9% | SK-OV-3 ovarian 41% | IGROV1 ovarian 51.4% | HS 578T breast 69.4% | NCI/ADR-RES ovarian 21.6%

S=c1[nH]nc2ccccn12
inactive: SR leukemia 95.7% | RPMI-8226 leukemia 108% | OVCAR-8 ovarian 125% | OVCAR-5 ovarian 108% | SK-OV-3 ovarian 114% | IGROV1 ovarian 115% | OVCAR-3 ovarian 124% | HS 578T breast 98.5% | NCI/ADR-RES ovarian 100%

COc1cc2[nH]c(C(=O)c3cc(OC)c(OC)c(OC)c3)c(N)c2cc1C#CCO
active: SR leukemia 0.173% | OVCAR-3 ovarian -17.8%
inactive: RPMI-8226 leukemia 26.8% | OVCAR-8 ovarian 31.7% | OVCAR-5 ovarian 15.9% | SK-OV-3 ovarian 18.3% | IGROV1 ovarian 22.9% | HS 578T breast 19.8%

CC(=O)O[C@H]1CC[C@@]2(C)C(=CC[C@@H]3[C@@H]2CC[C@]2(C)C(=O)N(O)C(=O)C[C@@H]32)C1
inactive: SR leukemia 74.8% | RPMI-8226 leukemia 52.8% | OVCAR-8 ovarian 101% | OVCAR-5 ovarian 98.9% | SK-OV-3 ovarian 93.2% | IGROV1 ovarian 83.3% | OVCAR-3 ovarian 102% | HS 578T breast 106% | NCI/ADR-RES ovarian 100%

CC(=O)n1c(/C(C#N)=C/c2ccc(N(C)C)cc2)cc2ccccc21
active: OVCAR-3 ovarian 8.84%
inactive: SR leukemia 26.8% | RPMI-8226 leukemia 16.2% | OVCAR-8 ovarian 40.3% | OVCAR-5 ovarian 60.7% | OVCAR-4 ovarian 76.8% | IGROV1 ovarian 40.3% | HS 578T breast 11.9% | NCI/ADR-RES ovarian 16.7%

C#CCn1c(C)cc(C)c(C#N)c1=O
inactive: SR leukemia 101% | RPMI-8226 leukemia 103% | OVCAR-8 ovarian 103% | OVCAR-5 ovarian 99.9% | OVCAR-4 ovarian 105% | IGROV1 ovarian 103% | OVCAR-3 ovarian 112% | HS 578T breast 103% | NCI/ADR-RES ovarian 106%

Cn1cc(-c2csc(-c3c[nH]c4ccc(F)cc34)n2)c2cccnc21
active: OVCAR-3 ovarian -2.33% | NCI/ADR-RES ovarian 9.55%
inactive: SR leukemia 27.2% | RPMI-8226 leukemia 52% | OVCAR-8 ovarian 47.6% | OVCAR-5 ovarian 78.4% | SK-OV-3 ovarian 64.6% | IGROV1 ovarian 41.6% | HS 578T breast 76.1%

N#CC1C(=N)Cc2ccccc2-c2ccccc21 (stereo not drawn)
active: NCI/ADR-RES ovarian 1.44%
inactive: SR leukemia 26.7% | RPMI-8226 leukemia 52.3% | OVCAR-8 ovarian 63.1% | OVCAR-5 ovarian 88.3% | SK-OV-3 ovarian 66.7% | IGROV1 ovarian 45.7% | OVCAR-3 ovarian 41.6% | HS 578T breast 36.5%

C#Cc1cc2c(N)c(C(=O)c3cc(OC)c(OC)c(OC)c3)[nH]c2cc1OC
inactive: RPMI-8226 leukemia 26.7% | OVCAR-8 ovarian 47.8% | OVCAR-5 ovarian 37.5% | SK-OV-3 ovarian 28.8% | IGROV1 ovarian 32.6% | NCI/ADR-RES ovarian 21.9%
active: SR leukemia 7.33% | OVCAR-3 ovarian 0.789% | HS 578T breast 1.91%

O=[N+]([O-])c1ccc(/C=N\Nc2ccccc2)cc1
inactive: SR leukemia 106% | RPMI-8226 leukemia 67.8% | OVCAR-8 ovarian 61.8% | OVCAR-5 ovarian 88% | SK-OV-3 ovarian 101% | IGROV1 ovarian 78% | OVCAR-3 ovarian 82.5% | HS 578T breast 63.1% | NCI/ADR-RES ovarian 60%

Cc1cc(Nc2ccc(F)cc2)nc(N2CCN(c3ccnc4cc(Cl)ccc34)CC2)n1
active: SR leukemia 2.7% | OVCAR-5 ovarian 8.2%
inactive: RPMI-8226 leukemia 12.5% | OVCAR-8 ovarian 31.9% | SK-OV-3 ovarian 46.8% | IGROV1 ovarian 31.6% | OVCAR-3 ovarian 24.1% | HS 578T breast 39.3% | NCI/ADR-RES ovarian 13.5%

O=C(O)c1cccc2c1C(=O)N(c1ccc3c(c1)Cc1ccccc1-3)C2=O
inactive: SR leukemia 102% | RPMI-8226 leukemia 110% | OVCAR-8 ovarian 107% | OVCAR-5 ovarian 116% | SK-OV-3 ovarian 114% | IGROV1 ovarian 125% | OVCAR-3 ovarian 122% | HS 578T breast 112% | NCI/ADR-RES ovarian 116%

COc1ccc(/C=C(\C#N)c2cc3ccccc3n2C(C)=O)cc1
inactive: SR leukemia 47.3% | RPMI-8226 leukemia 83.2% | OVCAR-8 ovarian 103% | OVCAR-5 ovarian 104% | OVCAR-4 ovarian 96.5% | IGROV1 ovarian 89.8% | OVCAR-3 ovarian 92.8% | HS 578T breast 87.4% | NCI/ADR-RES ovarian 55.6%

N=C(N)c1ccc(-c2ccc(-c3cc(F)cc(F)c3)o2)nc1
inactive: RPMI-8226 leukemia 60.5% | OVCAR-8 ovarian 97.5% | OVCAR-5 ovarian 88.9% | OVCAR-4 ovarian 96.2% | IGROV1 ovarian 88.6% | OVCAR-3 ovarian 95.6% | HS 578T breast 87.8% | NCI/ADR-RES ovarian 94.6%
active: SR leukemia 7.21%

COC(=O)[C@]12CC[C@@H](C)[C@H](C)[C@@H]1C1=CC(=O)[C@@H]3[C@@]4(C)C[C@@H](O)[C@H](O)[C@@]5(C)COC(=C45)C[C@@]3(C)[C@]1(C)CC2
inactive: RPMI-8226 leukemia 51.2% | OVCAR-8 ovarian 61.4% | OVCAR-5 ovarian 95.9% | OVCAR-4 ovarian 63% | IGROV1 ovarian 47.6% | OVCAR-3 ovarian 48.3% | HS 578T breast 49.7% | NCI/ADR-RES ovarian 20.8%
active: SR leukemia 7.5%

O=C(N/N=C\c1ccccc1O)C1CC1
inactive: SR leukemia 104% | RPMI-8226 leukemia 107% | OVCAR-8 ovarian 93.5% | OVCAR-5 ovarian 117% | SK-OV-3 ovarian 101% | IGROV1 ovarian 95% | OVCAR-3 ovarian 102% | HS 578T breast 115% | NCI/ADR-RES ovarian 92.8%

C=C(C)[C@@H]1CC[C@]2(CN)CC[C@]3(C)[C@H](CC[C@@H]4[C@@]5(C)CCC(=O)NC(C)(C)[C@@H]5CC[C@]43C)[C@@H]12
inactive: RPMI-8226 leukemia 37.9% | OVCAR-8 ovarian 66.5% | OVCAR-5 ovarian 97.8% | OVCAR-4 ovarian 70.7% | IGROV1 ovarian 70.3% | OVCAR-3 ovarian 88% | HS 578T breast 84.1% | NCI/ADR-RES ovarian 70%
active: SR leukemia -27.1%

Brc1cnc2[nH]cc(-c3nnc(-c4ccccc4)o3)c2c1
inactive: SR leukemia 68.5% | RPMI-8226 leukemia 85% | OVCAR-8 ovarian 84.7% | OVCAR-5 ovarian 96.5% | OVCAR-4 ovarian 71.3% | IGROV1 ovarian 41.2% | OVCAR-3 ovarian 70.2% | HS 578T breast 79.2% | NCI/ADR-RES ovarian 80%

COC(=O)C(N)CSC(c1ccccc1)(c1ccccc1)c1ccccc1 (stereo not drawn)
inactive: RPMI-8226 leukemia 30.9% | OVCAR-8 ovarian 36.8% | OVCAR-5 ovarian 33.3% | OVCAR-4 ovarian 79.8% | IGROV1 ovarian 28.6% | OVCAR-3 ovarian 20.7% | HS 578T breast 21.5% | NCI/ADR-RES ovarian 68.4%
active: SR leukemia 7.6%

Cc1cc(Cl)c2c(N(C)C)cccc2n1
inactive: SR leukemia 75% | RPMI-8226 leukemia 104% | OVCAR-8 ovarian 94.5% | OVCAR-5 ovarian 119% | OVCAR-4 ovarian 108% | IGROV1 ovarian 88.2% | OVCAR-3 ovarian 100% | HS 578T breast 136% | NCI/ADR-RES ovarian 106%

CC(=O)O[C@H]1CC[C@@]2(C)[C@@H](CC[C@@H]3[C@@H]2CC(=O)[C@@]2(C)[C@H]3C[C@@H](C3CCCC3=O)[C@@H]2C(C)=O)C1 (stereo partly drawn)
inactive: SR leukemia 87.9% | RPMI-8226 leukemia 91.2% | OVCAR-8 ovarian 98.9% | OVCAR-5 ovarian 107% | SK-OV-3 ovarian 107% | IGROV1 ovarian 98.1% | OVCAR-3 ovarian 115% | HS 578T breast 108%

Cc1ccc(Sc2sc(-c3ccccc3)nc2[P+](c2ccccc2)(c2ccccc2)c2ccccc2)cc1
active: SR leukemia -10.1% | RPMI-8226 leukemia -39.2% | OVCAR-8 ovarian 7.53% | OVCAR-4 ovarian 2.09% | SK-OV-3 ovarian -22.5% | IGROV1 ovarian -0.559% | OVCAR-3 ovarian -9.1% | HS 578T breast -1.87% | NCI/ADR-RES ovarian -7.72%

CC1=CC(=O)N(c2cccc3c(N4C(=O)C=C(C)C4=O)cccc23)C1=O
inactive: RPMI-8226 leukemia 21.5% | OVCAR-8 ovarian 80.3% | OVCAR-5 ovarian 109% | SK-OV-3 ovarian 108% | IGROV1 ovarian 76.3% | HS 578T breast 110% | NCI/ADR-RES ovarian 78.3%
active: SR leukemia -21.1% | OVCAR-3 ovarian -16.2%

Cc1cc(N(CCCNc2ccnc3cc(Cl)ccc23)Cc2ccco2)nc(N2CCOCC2)n1
active: SR leukemia 8.63%
inactive: RPMI-8226 leukemia 35.1% | OVCAR-8 ovarian 80.4% | OVCAR-4 ovarian 65.7% | SK-OV-3 ovarian 78.6% | IGROV1 ovarian 45.2% | OVCAR-3 ovarian 72.4% | HS 578T breast 77.5% | NCI/ADR-RES ovarian 67.4%

O=C1OC(c2ccc(Cl)c(Cl)c2)=C/C1=C/c1cccc([N+](=O)[O-])c1
inactive: SR leukemia 117% | RPMI-8226 leukemia 99% | OVCAR-8 ovarian 99.4% | OVCAR-4 ovarian 116% | SK-OV-3 ovarian 96.5% | IGROV1 ovarian 81.8% | OVCAR-3 ovarian 111% | HS 578T breast 97.7%
